According to PubChem BioAssay (NCATS):
Inconclusive results are not listed. Active and inactive are the calls of the source. Calls follow the shape of the dose curve; as a rule, active = well fitted curve in the direction sought with a large enough effect; inconclusive = small, poorly fitted or top-dose-only effect, or another doubt; inactive = no such curve, though single readings can be large; an effect the other way counts as inactive or inconclusive.

Experiments:
[1] = Cell Viability - LYMP2-004 (AID 966); settings: LYMP2-004 lymphoblastoid cell viability, qHTS; series mostly up to 92.2 µM; also: nearly all actives have a fitted effect of over 65% in size
Summary of the method: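 Human lymphoblastoid cells (2500/well) in complete medium were treated with compounds for 24 hr at 37 C, then intracellular ATP was measured by CellTiter-Glo luminescence. AC50 values came from Hill-equation fits of concentration-response data.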

[2] = Cell Viability - LYMP2-005 (AID 967); settings: LYMP2-005 lymphoblastoid cell viability; series mostly up to 92.2 µM
Summary of the method: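 LYMP2-005 human lymphoblastoid cells (2500/well) were treated with compounds for 24 h at 37 C. Intracellular ATP was then measured by CellTiter-Glo luminescence after 30 min at room temperature. AC50 values came from Hill-equation fits of qHTS concentration-response data.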

[3] = Cell Viability - LYMP2-009 (AID 968); settings: LYMP2-009 lymphoblastoid cell viability; series mostly up to 92.2 µM; also: nearly all actives have a fitted effect of over 55% in size
[4] = Cell Viability - LYMP2-011 (AID 969); settings: LYMP2-011 lymphoblastoid cells viability; series mostly up to 92.2 µM; also: nearly all actives have a fitted effect of over 60% in size
Summary of the method: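 Human lymphoblastoid cells (2500/well) were plated in complete medium, preincubated 5 hr at 37 C, then exposed to compounds for 24 hr at 37 C. Intracellular ATP was read by CellTiter-Glo luminescence, and AC50 came from Hill-equation concentration-response fits.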

[5] = Cell Viability - LYMP2-017 (AID 972); settings: LYMP2-017 lymphoblastoid cell viability; series mostly up to 92.2 µM; also: nearly all actives have a fitted effect of over 55% in size
Summary of the method: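 Human lymphoblastoid cells (2500/well) were seeded in complete medium, held 5 hr at 37 C, then exposed to compounds for 24 hr at 37 C. Intracellular ATP was read by CellTiter-Glo luminescence after 30 min at room temperature, with AC50 values from Hill-equation fits.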

[6] = Cell Viability - LYMP2-023 (AID 975); settings: LYMP2-023 lymphoblastoid cell viability; series mostly up to 92.2 µM;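 also: cellular ATP measured by luciferase luminescence as viability proxy; nearly all actives have a fitted effect of over 55% in size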
Summary of the method: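 Human lymphoblastoid cells (2500/well) were preincubated 5 hr at 37 C, then exposed to compounds for 24 hr at 37 C in complete medium. Cellular ATP was read by CellTiter-Glo luminescence, and AC50 came from Hill-equation fits.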

[7] = Cell Viability - LYMP2-013 (AID 970); settings: LYMP2-013 lymphoblastoid cells viability; series mostly up to 92.2 µM; also: nearly all actives have a fitted effect of over 55% in size
Summary of the method: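 Human lymphoblastoid cells, 2500/well, were preincubated 5 hr at 37 C, then treated with compounds for 24 hr at 37 C in complete medium. Intracellular ATP was read by CellTiter-Glo luminescence; AC50 from Hill-equation fits of concentration-response data.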

[8] = Cell Viability - LYMP2-015 (AID 971); settings: LYMP2-015 lymphoblastoid cell viability; series mostly up to 92.2 µM; also: nearly all actives have a fitted effect of over 55% in size
From the text: NIH Chemical Genomics Center [NCGC]
NIH Molecular Libraries Screening Centers Network [MLSCN]
National Institutes of Environmental Health Sciences [NIEHS]
National Toxicology Program [NTP]
We have developed a 1536-well cell-based assay for quantitative high throughput screening (qHTS) against a number of cell lines to determine in vitro cytotoxicity of small molecules. This particular assay uses a human lymphoblastoid cell line (LYMP2-015) purchased from Coriell Institute for Medical Research.
NCGC Assay Protocol Summary:
The CellTiter-Glo luminescent cell viability assay (Promega) is a homogeneous method to measure the number of viable cells in culture. The end point readout of this assay is based on quantitation of intracellular ATP, an indicator of metabolic activity, using the luciferase reaction. Luciferase catalyzes the oxidation of beetle Luciferin to oxyluciferin and light in the presence of ATP. The luminescent signal is proportional to amount of ATP present.
Using the CellTiter-Glo luminescent cell viability assay, the amount of cellular ATP was measured in the lymphoblastoid cell line with complete culture medium following compound treatment for 24 hours. The assay was performed in opaque white Kalypsys 1536-well plates. In the screen, tetraoctylammonium bromide was used as positive control. Library compounds were measured for their ability to cause acute toxicity in the cell line, as reflected by a decrease in intracellular ATP levels, in a concentration-dependent manner. […] AC50 values were determined from concentration-response data modeled with the standard Hill equation.
qHTS protocol for CellTiter Glo lymphoblastoid cellular assay
[Step] [Parameter] [Value] [Description]
1. Reagent; 5 uL; 2500 lymphoblastoid cells/well
2. Time; 5 hr; 37 C incubation
4. Controls; 23 nL; Tetraoctylammonium bromide 6.4pM to 92 uM
5. Time; 24 hr; 37 C incubation
6. Reagent; 5 uL; CellTiter Glo reagent
7. Time; 30 min; Room Temperature
8. Detection; Luminescence; Viewlux plate reader
Keywords: cell viability, cytotoxicity, lymphoblastoid cell line, luminescence, NTPHTS, NTPHTS_NCGC, NIEHS, DSSTox, MLSMR, MLSCN, NIH Roadmap, qHTS, NCGC

[9] = Cell Viability - LYMP2-019 (AID 973); settings: LYMP2-019 lymphoblastoid cell line viability; series mostly up to 92.2 µM; also: nearly all actives have a fitted effect of over 55% in size
Summary of the method: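 Human lymphoblastoid cells were seeded at 2500 cells/well, preincubated 5 hr at 37 C, then exposed to compounds for 24 hr at 37 C in complete medium. Intracellular ATP was measured by CellTiter-Glo luminescence; AC50 from Hill fits.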

[10] = Cell Viability - LYMP2-021 (AID 974); settings: LYMP2-021 lymphoblastoid cells viability; series mostly up to 92.2 µM
Summary of the method: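 Human lymphoblastoid cells (2500/well) were preincubated 5 hr at 37 C, then exposed to compounds for 24 hr at 37 C in complete medium. Intracellular ATP was read by CellTiter-Glo luminescence; AC50 came from Hill-equation fits of concentration-response data.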

Measured: outcome

O=C(O)CC(O)(CC(=O)O)C(=O)O
inactive: [1] | [2] | [3] | [4] | [5] | [6]

C=Cc1ccccc1
not listed: [2]
inactive: all other assays above

COC(C)=O
inactive: all assays above

CN(C)Cc1ccccc1
inactive: all assays above

CCCCCCCCCC(=O)O
inactive: all assays above
